Potency and activity change, negative = inhibition data for 40 compounds are collected here from PubChem BioAssay (NCATS).

Inconclusive results are not listed. A call without a number means that no potency is given here. Calls of active or inactive are those of the source. The call rests on the fitted dose curve; in most records, active means well fitted inhibition curve with a large enough effect; inconclusive means small, poorly fitted or top-dose-only effect; inactive means flat fitted curve, though single readings scatter.
Potency means the concentration at half of the fitted maximal effect.

The experiment deals with Zika virus NS2B-NS3 protease. Description: Primary screen GU AMC qHTS for Zika virus inhibitors (AID 1347154). Further: nearly all actives have a fitted effect of over 70% in size. The conditions noted are these: Zika NS2B-NS3 unlinked protease, AMC fluorogenic substrate; series mostly up to 54.1 µM. From the text:
Avindra Nath, Ph.D., National Institute of Neurological Disorders and Stroke (NINDS), Bethesda, MD
Radhakrishnan Padmanabhan, Ph.D., Georgetown University (GU), Washington D.C.
Zika Virus causes congenital defects, including microcephaly and is associated with Guillain-Barre syndrome, eningoencephalitis and myelitis in infected adult. […] Using a target-based approach, we hope to establish a screening paradigm to uncover novel, cell-active NS2B-NS3 protease (Zika Virus) specific inhibitors from NCATS' collection of small molecules using qHTS.
Early Translation Branch (ETB)
National Center for Advancing Translational Sciences (NCATS), Rockville, MD
National Institute of Health (NIH), Bethesda, Maryland
Padmanabhan lab provided the NS2B hydrophilic domain and NS3 protease domain in a noncovalent complex used for the unlinked assay. Control compound aprotinin is obtained from Thermo Scientific (#78432; Waltham, Massachusetts). NS2B-NS3 AMC substrate (Bz-Nle-Lys-Arg-Arg-AMC; Nle-KRR-AMC) purchased from Bachem (#I-1995; Torrance, CA). Ac-VKTGKR-AMC purchased from Genscript or Bachem, Ac-FAAGKR-AMC purchased from Genscript, Ac-GLVKRR-AMC purchased from Genscript, Ac-LKKR-AMC purchased from Genscript.
GU AMC unlinked NS2B-NS3 protease qHTS protocol
Briefly, 3 microL of Zika virus unlinked NS2B-NS3 protease (25 nM for linked final concentration), in assay buffer (10 mM Tris-HCl pH 8.0 with 0.01% Tween 20) was dispensed into a 1,536-well solid-bottom black plate (Greiner Bio One, Monroe, NC). […] Plates were then read immediately on a ViewLux High-throughput CCD imager (PerkinElmer, Waltham, MA) equipped with standard UV fluorescence optics (340(30) nm excitation, 450(20) nm emission) then incubated (room temperature, protected from light) for 15 minutes (~20% conversion). The change in fluorescence intensity over the 15-minute reaction period was normalized against no-inhibitor and no-enzyme controls and the resulting percent inhibition data were fitted to a 4-parameter Hill equation. Aprotinin was used as the intraplate control.
As for `Cc1ncc(COP(=O)(O)O)c(C=O)c1O`, the Potency result was “inactive”. The same measure, in the same setting: the value for `CCN(CC)CCNC(=O)c1c(C)[nH]c(/C=C2\C(=O)Nc3ccc(F)cc32)c1C` was “inactive”; that for `CCC(=O)Nc1ccc(O)cc1` was “inactive”.

On to `CC(=O)NC(Cc1ccccc1)C(=O)O` (stereo not given), for which the Potency result is “inactive”. Take `C[C@](N)(Cc1ccc(O)cc1)C(=O)O`: the activity change, negative = inhibition was -1.38% [at 4.99 µM] (inactive). In the case of `C[C@@H](O)[C@H](N)C(=O)O`, the Potency result was “inactive”. On the same count and under the same terms, the value for `Nc1nc2c(ncn2CCC(CO)CO)c(=O)[nH]1` was “inactive”; that for `C=CCn1c(=O)n([C@@H]2O[C@H](CO)[C@@H](O)[C@H]2O)c2nc(N)[nH]c(=O)c21` was “inactive”; that for `O=C(O)[C@H](O)c1ccccc1` was “inactive”. On the same count and under the same terms, the value for `CCCCOC(=O)c1ccc(O)cc1` was “inactive”. On the same count and under the same terms, the value for `CC(C)(C(=O)O)c1ccc(C(O)CCCN2CCC(C(O)(c3ccccc3)c3ccccc3)CC2)cc1` (stereo not given) was “inactive”; that for `CNCCC(Oc1ccc(C(F)(F)F)cc1)c1ccccc1` (stereo not given) was “inactive”.

In the case of `CC1=C(CC(=O)O)c2cc(F)ccc2/C1=C\c1ccc(S(C)=O)cc1` (stereo not given), the Potency result was “inactive”. Take `C[C@@H]1C[C@H]2[C@@H]3C[C@H](F)C4=CC(=O)C=C[C@]4(C)[C@@]3(F)[C@@H](O)C[C@]2(C)[C@@]1(O)C(=O)CO`: the Potency result is “inactive”. Same read-out and setting: the value for `COc1ccc2cc1Oc1cc3c(cc1OC)CC[N+](C)(C)[C@H]3Cc1ccc(cc1)Oc1c(OC)c(OC)cc3c1[C@@H](C2)[N+](C)(C)CC3` was “inactive”; that for `NS(=O)(=O)c1cc2c(cc1Cl)NC(CSCc1ccccc1)=NS2(=O)=O` was “inactive”; that for `O=C1O[C@H](CO)[C@@H](O)[C@H](O)[C@H]1O` was “inactive”. Consider `O=C(O)CN1C(=O)c2cccc3cccc(c23)C1=O`, for which the Potency result is “inactive”. `O=c1cc(CO)occ1O`: the Potency entry was “inactive”. The same measure, in the same setting: with `c1ccc(CN(CC2=NCCN2)c2ccccc2)cc1` the entry was “inactive”. On the same count and under the same terms, with `CN1CCC[C@@H]1Cc1c[nH]c2ccc(CCS(=O)(=O)c3ccccc3)cc12` the entry was “inactive”; with `COc1cc(C(=O)N2CCOCC2)cc(OC)c1OC`, “inactive”; with `OC[C@H]1O[C@@H](O[C@@H]2[C@@H](CO)O[C@](O)(CO)[C@H]2O)[C@H](O)[C@@H](O)[C@H]1O`, “inactive”. Still for that read-out and setting: with `CO/N=C(\C(=O)N[C@@H]1C(=O)N2C(C(=O)O)=C(CSc3nc(=O)c(O)nn3C)CS[C@H]12)c1csc(N)n1` the entry was “inactive”; with `NC(=O)NC(=O)Cc1ccccc1`, “inactive”. As to `C[C@@H]1CCN(C(=O)[C@H](CCCN=C(N)N)NS(=O)(=O)c2cccc3c2NC[C@H](C)C3)[C@@H](C(=O)O)C1`, the Potency result is “inactive”.

For the compound `[O-][n+]1cccc(CO)c1`, the Potency result was “inactive”. Still for that read-out and setting: the value for `CN1CCN(C2Cc3ccccc3Sc3ccc(Cl)cc32)CC1` (stereo not given) was “inactive”.

For `CCCCc1ncc(/C=C(\Cc2cccs2)C(=O)O)n1Cc1ccc(C(=O)O)cc1`, the Potency result is “inactive”.

Regarding `NC(=O)c1ncn([C@@H]2O[C@H](CO)[C@@H](O)[C@H]2O)c1N`, the Potency result is “inactive”. Same read-out and setting: with `COc1ccc2[nH]c(S(=O)Cc3ncc(C)c(OC)c3C)nc2n1` (stereo not given) the entry was “inactive”.

Consider `Cc1cc(C(C#N)c2ccc(Cl)cc2)c(Cl)cc1NC(=O)c1cc(I)cc(I)c1O` (stereo not given), for which the Potency was 3.98 µM (active). Turning to `NC1[C@H]2CN(c3nc4c(cc3F)c(=O)c(C(=O)O)cn4-c3ccc(F)cc3F)C[C@@H]12` (stereo not given in full), the Potency entry is “inactive”. For the compound `O=C1NC(=O)[C@@]2(CCOc3ccc(F)cc32)N1`, the Potency result was “inactive”. On the same count and under the same terms, with `O=C1O[C@H]([C@@H](O)CO)C(O)=C1O` the entry was “inactive”; with `CC[C@H]1CN2CCc3cc(OC)c(OC)cc3[C@@H]2C[C@@H]1C[C@H]1NCCc2cc(OC)c(OC)cc21`, “inactive”. As to `CCOC(=O)[C@H](CCc1ccccc1)N[C@@H](C)C(=O)N1C(=O)N(C)C[C@H]1C(=O)O`, the Potency entry is “inactive”. On the same count and under the same terms, with `CNCC(O)c1ccc(O)c(O)c1` (stereo not given) the entry was “inactive”; with `CN(C)CCCO[C@@H]1[C@H]2OC(C)(C)O[C@H]2O[C@@H]1C(O)CO` (stereo not given in full), “inactive”; with `CC(=O)O[C@@]12CO[C@@H]1C[C@H](O)[C@@]1(C)C(=O)[C@H](O)C3=C(C)[C@@H](OC(=O)[C@H](O)[C@@H](NC(=O)OC(C)(C)C)c4ccccc4)C[C@@](O)([C@@H](OC(=O)c4ccccc4)[C@H]21)C3(C)C`, “inactive”.
